Data taken from PubChem BioAssay (Tox21).
Records with an inconclusive call do not appear. Calls of active or inactive are those of the source. Unless noted, the call rests on the fitted dose curve.

Key:
[1] = Nuclear factor erythroid 2-related factor 2/antioxidant responsive element (Nrf2/ARE) small molecule agonists: qHTS cell viability counter screen in human keratinocytes (AID 1919968; active means well fitted curve in the direction sought with a large enough effect in the repeat runs; an effect the other way counts as inactive or inconclusive; further: nearly all actives have a fitted effect of over 55% in size)
Summary of the method: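 CellTiter-Fluor fluorescence, read 1 h after reagent, gave viability in the same wells as the ARE-luciferase assay. KeratinoSens cells (1,500/well) had 23 h compound exposure at 37 C/5% CO2 following 5 h plating.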

[2] = Nuclear factor erythroid 2-related factor 2/antioxidant responsive element (Nrf2/ARE) small molecule agonists: luciferase reporter gene qHTS assay in human keratinocytes (AID 1919969); further: nearly all actives have a fitted effect of over 35% in size
[3] = target: Gonadotropin-releasing hormone receptor (Homo sapiens) (UniProt P30968); assay: Human gonadotropin-releasing hormone receptor (GnRHR) small molecule agonists, calcium flux assay in GnRHR-HEK293 cells (AID 1920063); further: nearly all actives have a fitted effect of over 35% in size
Summary of the method: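 Agonist mode: compounds at 15 concentrations, in triplicate, went onto calcium dye-loaded GnRHR-HEK293 cells. Intracellular calcium was then followed as 480/540 nm fluorescence at 1 s intervals over 3 min.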

[4] = target: KiSS-1 receptor (Homo sapiens) (UniProt Q969F8); assay: Human kisspeptin (KISS1R) small molecule agonists, calcium flux assay in KISS1R-HEK293 cells (AID 1920064; active means well fitted curve in the direction sought with a large enough effect in the repeat runs; an effect the other way counts as inactive or inconclusive)
Summary of the method: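 Agonist mode: intracellular calcium rise tracked at 1 s intervals over 3 min (480/540 nm) immediately after compound addition to dye-loaded KISS1R-HEK293 stable cells. Each compound tested at 15 concentrations in triplicate.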

[5] = G protein-coupled receptor (GPCR) small molecule agonists, calcium flux assay: HEK293 wild type cell line counter screen (AID 1920065)
Summary of the method: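 Calcium flux counter screen: compound added in agonist mode at 15 concentrations in triplicate to dye-loaded parental HEK293 cells. Fluorescence (480/540) read kinetically for 3 min; ATP served as positive control.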

[6] = p53 small molecule agonists, cell-based qHTS assay with human liver microsomes (AID 1963577)
Summary of the method: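 Cells carrying a p53-responsive bla reporter were rested 5 h (37 C, 5% CO2) before compound transfer. Human liver microsomes plus NADPH, 0.5 mg/mL final apiece, supplied metabolism during the 16 h 37 C exposure.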

[7] = p53 small molecule agonists, cell-based qHTS assay with rat liver microsomes (AID 1963578)
Summary of the method: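 Fluorescence from a beta-lactamase reporter under a p53 response element was measured after cells had been incubated 16 h at 37 C with test compound and rat liver microsomes plus NADPH (0.5 mg/mL final each).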

[8] = p53 small molecule agonists, cell-based qHTS assay with human liver microsomes: qHTS cell viability counter screen (AID 1963579); further: nearly all actives have a fitted effect of over 45% in size
Summary of the method: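 Seed p53RE-bla cells at 4,000 per well; incubate 5 h at 37 C; add compound, human liver microsomes and NADPH; incubate 16 h at 37 C; add CellTiter-Glo; after 30 min at room temperature, read luminescence.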

[9] = p53 small molecule agonists, cell-based qHTS assay with rat liver microsomes: qHTS cell viability counter screen (AID 1963580); further: nearly all actives have a fitted effect of over 45% in size
Summary of the method: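 Luminescent ATP readout (CellTiter-Glo, 30 min at room temperature) reports viability of p53RE-bla HCT-116 cells after 16 h at 37 C with test compounds under metabolic activation by rat liver microsomes and NADPH at 0.5 mg/mL final each.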

[10] = p53 small molecule agonists, cell-based qHTS assay: qHTS cell viability counter screen (AID 1963581); further: nearly all actives have a fitted effect of over 45% in size
Summary of the method: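 Counter screen read by CellTiter-Glo luminescence (ATP content, 30 min at room temperature), run in the same wells as the beta-lactamase reporter read. HCT-116 p53RE-bla cells saw compounds for 16 h at 37 C.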

[11] = p53 small molecule agonists, cell-based qHTS assay (AID 1963582; active means well fitted activation curve with a large enough effect in the signal ratio in the repeat runs, not every such curve was filed as active; the % refers to the signal ratio)
Summary of the method: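 Read-out is beta-lactamase FRET fluorescence after 2 h at room temperature with LiveBLAzer B/G substrate. p53 response element-bla cells were treated 16 h at 37 C with compounds in DMSO, added 5 h after seeding.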

[12] = target: 5-hydroxytryptamine receptor 2A (Homo sapiens) (UniProt P28223); assay: 5-hydroxytryptamine receptor 2A (HTR2A) small molecule antagonists, cell-based qHTS assay (AID 1963586); further: nearly all actives have a fitted effect of over 45% in size
Summary of the method: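 CHO cells stably expressing human HTR2A were plated for 18 h at 37 C, then loaded with calcium dye for 1 h. Compounds were preincubated 5 min at room temperature before DOI (4 nM solution) was added. Kinetic fluorescence was read for 3 min.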

[13] = target: 5-hydroxytryptamine receptor 2A (Homo sapiens) (UniProt P28223); assay: 5-hydroxytryptamine receptor 2A (HTR2A) small molecule agonists, cell-based qHTS assay (AID 1963587); further: nearly all actives have a fitted effect of over 30% in size
Summary of the method: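 HTR2A-CHO cells, plated 18 h at 37 C/5% CO2, dye-loaded 1 h at 37 C; compounds in DMSO added by pin tool (agonist mode). Intracellular calcium flux read as kinetic fluorescence on FDSS over 2 min at 1 s intervals.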

[14] = target: Muscarinic acetylcholine receptor M1 (Homo sapiens) (UniProt P11229); assay: Cholinergic receptor muscarinic 1 (CHRM1) small molecule antagonists, cell-based qHTS assay (AID 1963588); further: nearly all actives have a fitted effect of over 40% in size
Summary of the method: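 Compounds were tested at 15 concentrations in three independent runs. Dye-loaded CHRM1-CHO cells were exposed 5 min at room temperature before stimulation by acetylcholine added at 50nM. Intracellular calcium was read kinetically on FDSS for 3 min.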

[15] = target: Muscarinic acetylcholine receptor M1 (Homo sapiens) (UniProt P11229); assay: Cholinergic receptor muscarinic 1 (CHRM1) small molecule agonists, cell-based qHTS assay (AID 1963589); further: nearly all actives have a fitted effect of over 35% in size
Summary of the method: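 Agonist-mode calcium-flux screen: compounds at 15 concentrations, three independent runs, were pin-transferred onto dye-loaded human CHRM1-CHO cells. Fluorescence was then recorded kinetically every second over minutes.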

[16] = cAMP Responsive Elements (CRE) small molecule agonists, cell-based qHTS assay (AID 1963590)
Summary of the method: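 Agonist mode: compound added to CRE-bla HEK 293T cells (2,000/well, 18 h after plating) for 3 h at 37 C/5% CO2. Reporter activity detected via FRET beta-lactamase substrate, 2 h room-temperature loading.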

[17] = cAMP Responsive Elements (CRE) small molecule antagonists, cell-based qHTS assay (AID 1963591; active means well fitted inhibition curve with a large enough effect in the signal ratio in the repeat runs, not every such curve was filed as active; the % refers to the signal ratio)
Summary of the method: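 Antagonist mode: compounds are added alongside the adenylyl cyclase activator NKH477 (0.25 uM final) to CRE-bla HEK293T cells for 3 h. LiveBLAzer FRET substrate, 2 h at room temperature, reports bla expression.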

[18] = target: Beta-2 adrenergic receptor (Homo sapiens) (UniProt P07550); assay: Adrenergic beta2 receptor (ADRB2) small molecule antagonists, cell-based qHTS assay (AID 1963592); further: series mostly up to about 92 µM; nearly all actives have a fitted effect of over 50% in size
Summary of the method: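 Assay format: CHO-ADRB2 cells, 18-20hr seeding at 37C/5% CO2, then compound plus 1nM isoproterenol agonist mix for 0.5hr RT. Homogeneous time-resolved fluorescence cAMP detection after 1hr, expressed as 665/615 nm ratio.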

[19] = target: Beta-2 adrenergic receptor (Homo sapiens) (UniProt P07550); assay: Adrenergic beta2 receptor (ADRB2) small molecule agonists, cell-based qHTS assay (AID 1963593);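 further: CHO cells stably overexpressing human ADRB2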
Summary of the method: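 CHO cells stably over-expressing ADRB2 were plated overnight at 37C, then dosed with compounds plus a stimulation mix containing 100uM IBMX and 25uM Ro-20-1724 for 0.5hr at room temperature. cAMP was measured by HTRF competition, 1hr.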

[20] = target: D(2) dopamine receptor (Homo sapiens) (UniProt P14416); assay: Dopamine D2 receptor (DRD2) small molecule agonists, cell-based qHTS assay (AID 1963594); further: nearly all actives have a fitted effect of over 35% in size
Summary of the method: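 HEK293 cells stably expressing DRD2 were cultured 24 h at 37 C, then given Ro20-1724 (0.1 mM final) and compounds for 10 min at room temperature. NKH477 (200nM) was then added for 30 min. cAMP was read by HTRF.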

Measured: Potency

Chain of Beta-2 adrenergic receptor (Homo sapiens) (P07550 whole entry, looked up): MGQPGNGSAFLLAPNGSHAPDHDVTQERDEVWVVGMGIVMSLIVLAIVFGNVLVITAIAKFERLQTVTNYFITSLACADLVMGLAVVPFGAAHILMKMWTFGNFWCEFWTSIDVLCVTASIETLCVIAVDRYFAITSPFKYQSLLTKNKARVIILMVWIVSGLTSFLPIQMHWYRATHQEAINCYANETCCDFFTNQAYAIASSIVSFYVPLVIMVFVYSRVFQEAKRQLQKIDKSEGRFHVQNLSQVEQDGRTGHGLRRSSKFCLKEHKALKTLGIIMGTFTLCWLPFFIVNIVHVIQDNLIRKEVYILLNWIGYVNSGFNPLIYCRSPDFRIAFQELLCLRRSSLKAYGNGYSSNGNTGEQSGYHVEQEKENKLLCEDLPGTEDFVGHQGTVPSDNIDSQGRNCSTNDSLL
Chain of KiSS-1 receptor (Homo sapiens) (Q969F8 whole entry, looked up): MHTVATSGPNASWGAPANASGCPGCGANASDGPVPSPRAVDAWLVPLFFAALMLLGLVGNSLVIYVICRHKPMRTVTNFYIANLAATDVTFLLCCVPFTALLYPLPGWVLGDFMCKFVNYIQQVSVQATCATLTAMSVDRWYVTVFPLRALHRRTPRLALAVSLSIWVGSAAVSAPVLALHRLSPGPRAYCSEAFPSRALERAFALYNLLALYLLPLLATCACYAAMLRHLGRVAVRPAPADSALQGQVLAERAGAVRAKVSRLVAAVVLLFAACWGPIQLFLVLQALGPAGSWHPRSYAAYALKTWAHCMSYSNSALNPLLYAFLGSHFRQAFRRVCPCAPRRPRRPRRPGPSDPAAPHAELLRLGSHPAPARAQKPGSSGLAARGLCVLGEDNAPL
Chain of D(2) dopamine receptor (Homo sapiens) (P14416 whole entry, looked up): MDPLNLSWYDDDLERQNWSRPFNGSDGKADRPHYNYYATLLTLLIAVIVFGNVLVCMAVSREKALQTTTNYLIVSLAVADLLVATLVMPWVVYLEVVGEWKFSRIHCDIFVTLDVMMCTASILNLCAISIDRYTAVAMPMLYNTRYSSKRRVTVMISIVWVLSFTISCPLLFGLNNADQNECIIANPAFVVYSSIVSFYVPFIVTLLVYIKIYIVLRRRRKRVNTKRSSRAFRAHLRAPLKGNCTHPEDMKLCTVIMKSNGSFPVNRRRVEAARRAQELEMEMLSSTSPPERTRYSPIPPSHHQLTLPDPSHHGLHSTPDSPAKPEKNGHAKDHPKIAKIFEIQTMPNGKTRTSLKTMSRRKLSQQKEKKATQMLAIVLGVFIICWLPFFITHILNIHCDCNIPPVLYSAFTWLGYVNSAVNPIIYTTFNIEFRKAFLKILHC
Chain of 5-hydroxytryptamine receptor 2A (Homo sapiens) (P28223 whole entry, looked up): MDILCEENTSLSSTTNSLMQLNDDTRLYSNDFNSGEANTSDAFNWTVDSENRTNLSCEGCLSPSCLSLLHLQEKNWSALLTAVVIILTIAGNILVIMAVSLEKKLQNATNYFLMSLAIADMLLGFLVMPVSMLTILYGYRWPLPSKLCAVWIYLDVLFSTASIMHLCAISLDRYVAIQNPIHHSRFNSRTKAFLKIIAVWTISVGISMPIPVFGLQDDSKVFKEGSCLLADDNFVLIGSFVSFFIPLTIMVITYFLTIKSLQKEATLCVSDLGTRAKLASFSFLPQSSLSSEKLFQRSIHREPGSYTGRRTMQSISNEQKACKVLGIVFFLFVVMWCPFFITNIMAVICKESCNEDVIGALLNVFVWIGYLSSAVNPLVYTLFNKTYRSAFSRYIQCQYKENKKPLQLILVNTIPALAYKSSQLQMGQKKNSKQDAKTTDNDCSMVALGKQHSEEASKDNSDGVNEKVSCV
Chain of Muscarinic acetylcholine receptor M1 (Homo sapiens) (P11229 whole entry, looked up): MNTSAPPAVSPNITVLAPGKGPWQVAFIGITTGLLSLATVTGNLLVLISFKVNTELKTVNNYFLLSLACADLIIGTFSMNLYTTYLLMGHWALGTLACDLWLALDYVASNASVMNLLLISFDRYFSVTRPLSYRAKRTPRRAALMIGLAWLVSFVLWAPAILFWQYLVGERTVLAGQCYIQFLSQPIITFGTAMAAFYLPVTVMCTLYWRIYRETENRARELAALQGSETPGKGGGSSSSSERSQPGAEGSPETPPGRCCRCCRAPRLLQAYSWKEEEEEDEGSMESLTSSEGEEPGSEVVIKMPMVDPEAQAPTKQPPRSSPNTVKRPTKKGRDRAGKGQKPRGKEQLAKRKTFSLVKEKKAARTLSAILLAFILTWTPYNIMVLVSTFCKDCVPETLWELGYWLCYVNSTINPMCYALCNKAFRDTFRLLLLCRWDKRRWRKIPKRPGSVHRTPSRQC
Chain of Gonadotropin-releasing hormone receptor (Homo sapiens) (P30968 whole entry, looked up): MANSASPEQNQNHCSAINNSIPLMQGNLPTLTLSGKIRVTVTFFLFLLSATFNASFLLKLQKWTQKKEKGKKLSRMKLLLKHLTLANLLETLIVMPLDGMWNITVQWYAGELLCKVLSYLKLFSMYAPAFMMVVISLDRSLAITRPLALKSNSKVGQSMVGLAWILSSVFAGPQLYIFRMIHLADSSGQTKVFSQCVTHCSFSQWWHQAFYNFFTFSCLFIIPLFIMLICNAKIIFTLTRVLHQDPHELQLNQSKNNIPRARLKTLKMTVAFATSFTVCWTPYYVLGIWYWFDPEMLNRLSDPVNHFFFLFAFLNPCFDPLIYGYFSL

O=S(=O)(O)CCN1CCN(CCO)CC1
inactive: [1] | [2] | [3] | [4] | [5] | [6] | [7] | [8] | [9] | [10] | [11] | [12] | [13] | [14] | [15] | [16] | [17] | [18] | [19] | [20]

O=CC1CC1
inactive: [1] | [2] | [3] | [4] | [5] | [6] | [7] | [8] | [9] | [10] | [11] | [12] | [13] | [14] | [15] | [16] | [17] | [18] | [19] | [20]

CC(C)(C)OC(=O)c1cccc(N)c1
inactive: [1] | [2] | [3] | [4] | [5] | [6] | [7] | [8] | [9] | [10] | [11] | [12] | [13] | [14] | [15] | [16] | [17] | [18] | [19] | [20]

CCC(C)(C)C1CCC(OC)CC1 (stereo not given)
inactive: [1] | [2] | [3] | [4] | [5] | [6] | [7] | [8] | [9] | [10] | [11] | [12] | [13] | [14] | [15] | [16] | [17] | [18] | [19] | [20]

Clc1nc(Cl)c(Cl)c(Cl)c1Cl
inactive: [1] | [2] | [3] | [4] | [5] | [6] | [7] | [8] | [9] | [10] | [11] | [12] | [13] | [14] | [15] | [16] | [17] | [18] | [19] | [20]

COc1ccc(Cl)cc1C
inactive: [1] | [2] | [3] | [4] | [5] | [6] | [7] | [8] | [9] | [10] | [11] | [12] | [13] | [14] | [15] | [16] | [17] | [18] | [19] | [20]

OC1OC[C@@H](O)[C@H](O)[C@H]1O (stereo not given in full)
inactive: [1] | [2] | [3] | [4] | [5] | [6] | [7] | [8] | [9] | [10] | [11] | [12] | [13] | [14] | [15] | [16] | [17] | [18] | [19] | [20]

NC(=O)Nc1ccc(Cl)cc1
inactive: [1] | [2] | [3] | [4] | [5] | [6] | [7] | [8] | [9] | [10] | [11] | [12] | [13] | [14] | [15] | [16] | [17] | [18] | [19] | [20]

CC1=C(O)C(=O)C(C)O1 (stereo not given)
inactive: [1] | [2] | [3] | [4] | [5] | [6] | [7] | [8] | [9] | [10] | [11] | [12] | [13] | [14] | [15] | [16] | [17] | [18] | [19] | [20]

OCC1CC2CC1C1CCC(CO)C21 (stereo not given)
inactive: [1] | [2] | [3] | [4] | [5] | [6] | [7] | [8] | [9] | [10] | [11] | [12] | [13] | [14] | [15] | [16] | [17] | [18] | [19] | [20]

C=CCCCCCCCC
inactive: [1] | [2] | [3] | [4] | [5] | [6] | [7] | [8] | [9] | [10] | [11] | [12] | [13] | [14] | [15] | [16] | [17] | [18] | [19] | [20]

COc1ccc(C(=O)CC(=O)c2ccc(C(C)(C)C)cc2)cc1
inactive: [1] | [2] | [3] | [4] | [5] | [6] | [7] | [8] | [9] | [10] | [11] | [12] | [13] | [14] | [15] | [16] | [17] | [18] | [19] | [20]

CCC(OCCCOC)OC(C)=O (stereo not given)
inactive: [1] | [2] | [3] | [4] | [5] | [6] | [7] | [8] | [9] | [10] | [11] | [12] | [13] | [14] | [15] | [16] | [17] | [18] | [19] | [20]

C=C(C)C(=O)OCCC(C)OC(=O)C(=C)C (stereo not given)
inactive: [1] | [2] | [3] | [4] | [5] | [6] | [7] | [8] | [9] | [10] | [11] | [12] | [13] | [14] | [15] | [16] | [17] | [18] | [19] | [20]

CCCCN(CCCC)CCCCCCN(CCCC)CCCC
inactive: [1] | [2] | [3] | [4] | [5] | [6] | [7] | [8] | [9] | [10] | [11] | [12] | [13] | [14] | [15] | [16] | [17] | [18] | [19] | [20]
